Bioassay records: PubChem, several laboratories
NPR2 activator = human GC-B receptor activators, primary screen, HEK293 GC-B cells, cGMP TR-FRET, EC30 CNP; 0% at EC30 CNP, 100% saturating CNP; activation, % at 10 µM; hit rate 0.11% among 370,000;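 active means activation at 10 µM reaching about 35% in either raw or pattern-adjusted values, limit read from the data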
HDAC3 inh = HDAC3 deacetylase inhibitors, primary screen, biochemical, fluorescence, cell-free homogeneous | Histone deacetylase 3 (Homo sapiens), O15379 | recombinant HDAC3, fluorogenic peptide/trypsin coupled | inhibition, % at 8.3 µM | hit rate 0.15% among 320,000 | AID 2718, 2010; in the data active means inhibition above about 26%, passing the limit was not always enough; inconclusive means no clear call, values can overlap the other calls
ALR inh = inhibitors of human ALR sulfhydryl oxidase, primary screen, biochemical, H2O2 detection, HRP-luminol luminescence, single point. FAD-linked sulfhydryl oxidase ALR (Homo sapiens), P55789. inhibition, % (no concentration beside the values). purified ALR, DTT oxidation. AID 485317, 2010. hit rate 3.8% among 290,000;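 active means mean replicate inhibition above about 79%, with every replicate also reaching it, limit read from the data; inconclusive means only one of the two criteria met; inactive means mean below limit and not every replicate reaching it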
Target sequence (P55789 whole entry, looked up): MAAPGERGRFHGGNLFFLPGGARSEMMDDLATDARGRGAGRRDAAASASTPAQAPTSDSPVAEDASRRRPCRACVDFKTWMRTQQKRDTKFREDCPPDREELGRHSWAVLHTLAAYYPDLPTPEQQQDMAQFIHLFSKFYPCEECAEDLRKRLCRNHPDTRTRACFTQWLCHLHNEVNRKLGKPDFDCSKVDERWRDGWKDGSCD
GC-A act = GC-A stimulated cGMP production enhancers – HEK293 GC-A cells, cGMP TR-FRET, EC30 ANP, primary screen; activation, % at 10 µM; hit rate 0.14% among 370,000; Atrial natriuretic peptide receptor 1 (Homo sapiens), P16066; 0% at EC30 ANP, 100% saturating ANP; in the data active means activation above about 40%
* marks the source's active call; other numbers are inactive results; u = inconclusive; x = no result given. The sample as a whole holds a higher share of hits than the screen did.

SMILES | NPR2 activator | HDAC3 inh | ALR inh | GC-A act
Cc1ccc(C(=O)OCC(=O)Nc2ccccc2N2CCOCC2)cc1 | 4 | 11 | 92* | 7
CCN(CC)C(=O)C1=C(C)N(Cc2ccccc2)C(=O)C(CC(=O)NCc2ccco2)C1 (centres undefined) | 1 | x | x | 4
C=CCNC(=O)c1ccc(S(=O)(=O)CC)c(Cl)c1Cl | 6 | 0 | -17 | 1
COc1ccc(-c2cn(-c3ccccc3)c3[n+]2CCS3)cc1 | -4 | 5 | -1 | 0
CCOc1ccccc1NC(=S)N1CCN(c2cccc(OC)c2)CC1 | 4 | -2 | 98* | 1
COc1ccc(C(=O)c2[nH]c(N)c(C(=O)NCCc3c[nH]c4ccccc34)c2-c2ccc(C(F)(F)F)cc2)cc1 | -1 | x | x | -4
Fc1ccc(-c2csc(-c3ccncc3)n2)cc1 | -3 | -5 | 4 | -1
CN(Cc1c(C(=O)N/N=C/c2ccc(O)cc2)nnn1-c1nonc1N)c1ccccc1 | 0 | 9 | 100* | 1
C=CCNC(=S)/C(=C(/[O-])c1ccc([N+](=O)[O-])cc1)[n+]1ccccc1 | 3 | 2 | 56 | 4
COC(=O)CCNC(=O)CCc1ccc(S(=O)(=O)N2CCCCCC2)cc1 | 0 | 2 | -6 | 0
Cc1c(N=C/C=C/c2ccccc2)c(=O)n(-c2ccccc2)n1C | -1 | -4 | 63 | 0
COc1ccc(S(=O)(=O)N2CCN=C2SCc2cccnc2)cc1 | -5 | -3 | 99* | 0
Cc1cc(O)c(C=O)c2c1C(=O)Oc1c(CO)c(O)c3c(c1O2)C(O)OC3=O (centres undefined) | x | 4 | 99* | x
CC(=O)c1ccccc1C(=O)N1CCCC(CNC(=O)c2ccc(F)cc2)C1 (centres undefined) | 0 | x | x | 0
CCCn1c2ccc(/C(C)=N\O)cc2c2cc(/C(C)=N/O)ccc21 | -25 | 0 | 98* | -24
O=C(Cn1ccc(C(F)(F)F)n1)Nc1cccc(S(=O)(=O)N2CCCCC2)c1 | 8 | 3 | x | 0
CC(C)=CCN1CCN(Cc2c[nH]c3ccccc23)CC1CCO (centres undefined) | -2 | -1 | 2 | -3
CCCCn1c(SCc2nnc(-c3ccccc3)o2)nc2c1c(=O)n(C)c(=O)n2C | -4 | 0 | 78* | 1
CCCCC1Cc2[nH]c(=S)[nH]c(=O)c2C(c2ccc(F)cc2)O1 (centres undefined) | -1 | x | x | -1
CCOc1cc(/C=N/Nc2ccccc2Cl)ccc1OCC(=O)O | 0 | 8 | 99* | 1
C[C@@H]1CCN(C2CC2)S(=O)(=O)c2ccc(N3CCC[C@@H]3CO)cc2O1 | 4 | x | x | 0
COc1ccccc1-n1c(C)c(C(=O)O)c2cc(OC)c3ccccc3c21 | -4 | -5 | 0 | -12
Oc1ccc(Nc2nc(-c3ccccc3F)nc3ccccc23)cc1 | 11 | 4 | 100* | 3
CN(c1cccc(Cl)c1)S(=O)(=O)c1cccc(C(=O)NC2=NCCS2)c1 | -5 | 6 | 98* | -5
CCOC(=O)[C@]12CCCCC/C=C\1N(Cc1ccc(OC)cc1)C(=O)[C@H]2CC(=O)NCc1cccs1 | -7 | x | x | -9
SMILES | NPR2 activator | HDAC3 inh | ALR inh | GC-A act
CCOC(=O)Cn1nc(-c2ccc(Cl)cc2)cc1N | 4 | 0 | -27 | 5
Cc1cc(NC(=O)CSc2nc(-c3ccccc3)c(C#N)c(=O)[nH]2)no1 | 6 | x | x | 10
COC(=O)c1ccc(CSc2ncnc3c2sc2nc(N4CCOCC4)c4c(c23)CCCC4)o1 | 62* | 1 | x | 50*
Cc1ccc(Nc2nc(Cl)nc(NC(C)(C)C)n2)cc1 | 0 | 8 | 9 | 6
COC(=O)[C@]12C[C@H](CC(=O)NCCCCc3ccccc3)C(=O)N(CCC3=CCCCC3)C1=C[C@H](C1CCCC1)O[C@@H]2C | -4 | x | x | -3
CCCCCCCCCC[N+](C)(C)CC/C=C1/c2ccccc2Sc2ccc(Cl)cc21 | x | 35* | -1 | x
CCOC(=O)CN1C(=O)N[C@@H](c2cccc(C(F)(F)F)c2)[C@H](C(C)=O)[C@H]1C | 0 | -12 | -15 | 2
Brc1ccc(-c2nc3ncccn3c2NC2CCCCC2)o1 | 28 | 0 | 99* | 20
COc1ccccc1CC(=O)NCc1nn(-c2ccccc2)nc1C | 7 | 0 | x | -1
CC(C)c1ccc(NC(=O)C2CCCN(S(=O)(=O)c3cnc[nH]3)C2)cc1 (centres undefined) | 8 | 0 | 91* | 2
NNC(=O)c1cccc(COc2ccccc2Br)c1 | -7 | 1 | 98* | 0
O=C(C1=C(O)/C(=C/c2ccc(O)cc2)CCC1)C(F)(F)F | -9 | 12 | 99* | -2
COc1ccc(/C=N/Nc2nc(Nc3ccccc3)nc(N3CCCCC3)n2)cc1OC | x | 22 | 98* | x
CCN(CC)c1ccc(/C=N\NC(N)=O)cc1 | -3 | 1 | 99* | -4
O=C(c1cc(-c2ccc(O)cc2)on1)N1CCN(c2ccccc2)CC1 | 1 | 6 | 81* | -2
CC12CCCC[C@@H]1CCC1C2CCC2(C)C1CC[C@@]2(O)CNCCO (some centres undefined) | 6 | 5 | -2 | 13
NC(=O)CSc1nnc(CNc2ccc(F)cc2)n1CC1CCCO1 (centres undefined) | -6 | 4 | x | 0
CC(=O)N1CCN(c2ccc(NCc3ccc(-c4ccc(Br)cc4)o3)cc2)CC1 | -8 | 9 | 63 | 3
COc1ccc(Cl)cc1NS(=O)(=O)c1cccc(C(=O)NCCCN2CCOCC2)c1 | 3 | x | x | -1
Cc1ccc(/C=N/Nc2ccc(C(=O)O)cc2)o1 | -3 | 6 | 98* | -3
CCOc1cc(/C=C2/C(=N)N3C(=NC2=O)SN=C3S(C)(=O)=O)ccc1OS(=O)(=O)c1ccccc1 | x | 4 | 95* | x
CCOc1cc(/C=N/n2cnnc2)ccc1O | -4 | 5 | 99* | -1
CCOC(=O)C1(Cc2ccccc2Cl)CCN(C(=O)CCn2ccnc2C)CC1 | -1 | -1 | -1 | -4
O=C(NNc1nc2c(F)cc(F)cc2s1)C1=COCCO1 | 3 | -1 | 98* | 6
O=c1c(O)c(-c2cc(O)c(O)c(O)c2)oc2cc(O)cc(O)c12 | -10 | 4 | 99* | 0
SMILES | NPR2 activator | HDAC3 inh | ALR inh | GC-A act
O=C(CSc1nc2ccccc2[nH]1)Nc1ccc2c(c1)OCCO2 | -9 | 0 | 99* | 2
O=C(COC(=O)c1ccc2c(c1)OCO2)Nc1ccccc1 | 3 | -2 | 0 | 1
CCOC(=O)c1c(NC(=O)COC(=O)CNC(=O)c2ccc(Cl)cc2Cl)sc(C(=O)N(C)C)c1C | 2 | x | 1 | 2
Cc1ccc(CN2C(=O)S/C(=C\c3ccccc3OCC(=O)O)C2=O)cc1 | 0 | 2 | 97* | 2
CC(=O)C1=C(O)C(=O)N(c2ccc(C(=O)O)cc2)C1c1ccc([N+](=O)[O-])cc1 (centres undefined) | -3 | 1 | 43 | 1
CN(C)c1oc(-c2ccccc2Cl)nc1P(=O)(c1ccccc1)c1ccccc1 | -30 | 10 | 3 | -45
CC1(C)CC(=O)C2=C(C1)Nc1ccccc1NC2c1cc(Cl)ccc1O (centres undefined) | -3 | -7 | x | -27
